Laboratory results: PubChem BioAssay

target: Torsin-1A-interacting protein 1 (Homo sapiens) (UniProt Q5JTV8); assay: compound microarray binding of lysate hLAP1 – cell lysate, small-molecule microarray, COS7 lysate, 635/667 nm fluorescence, primary screen (AID 1116); conditions: 635 nm fluorescence, higher = more signal
Sequence (Q5JTV8 whole entry, looked up): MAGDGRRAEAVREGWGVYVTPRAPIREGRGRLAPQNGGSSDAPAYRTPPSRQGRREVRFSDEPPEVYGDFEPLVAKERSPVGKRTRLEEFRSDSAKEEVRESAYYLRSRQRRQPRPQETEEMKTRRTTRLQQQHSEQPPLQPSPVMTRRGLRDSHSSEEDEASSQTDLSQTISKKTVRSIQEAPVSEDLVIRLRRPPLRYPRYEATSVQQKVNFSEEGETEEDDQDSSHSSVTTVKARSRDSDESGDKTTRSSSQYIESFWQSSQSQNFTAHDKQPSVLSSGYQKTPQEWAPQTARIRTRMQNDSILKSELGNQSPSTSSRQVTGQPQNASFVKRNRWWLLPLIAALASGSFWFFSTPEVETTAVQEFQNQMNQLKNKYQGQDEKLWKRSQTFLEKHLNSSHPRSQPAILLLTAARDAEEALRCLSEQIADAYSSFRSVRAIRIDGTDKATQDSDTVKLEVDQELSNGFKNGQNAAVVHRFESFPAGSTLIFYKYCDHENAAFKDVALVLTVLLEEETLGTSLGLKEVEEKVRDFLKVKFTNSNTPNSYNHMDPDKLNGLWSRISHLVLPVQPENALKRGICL

Structure (SMILES)	composite z-score
C=CCN1C(=O)[C@@]2(Cc3ccccc3)N=C(c3ccc(OCCCO)cc3)O[C@H]2c2ccccc21	2.15
CC(=O)Nc1ccc([C@H]2[C@H](C)CC[C@H]3C(=O)N4[C@@H](CC[C@@H](C)[C@@H]4c4ccc(NC(C)=O)cc4)C(=O)N32)cc1	0.424
COc1cc2c(cc1OC)CN(C(=O)[C@@H]1[C@H]3C(=O)O[C@H](c4ccccc4)[C@H](c4ccccc4)N3[C@H](c3ccccc3OCCO)[C@@]13C(=O)Nc1ccccc13)CC2	-0.345
CCOC(=O)C[C@H]1[C@H](OC(=O)Cc2ccc3c(c2)OCO3)[C@@H](NC(=O)c2ccc3ccccc3c2)c2cc(OCCCO)ccc2N1C(=O)Cc1ccc(OC)cc1	0.941
CO[C@@H]1COC(=O)[C@H](C)NC(=O)CC=C[C@@H](C)[C@H](OC)COC(=O)[C@H](C)NC(=O)CC=C[C@H]1C	0.0309
CO[C@H]1COC(=O)CC=C[C@H](C)COC(=O)[C@@H](OCc2ccccc2)C=C[C@@H]1C	0.237
CCCC[C@@H]1C[C@H]1[C@@H](NC(=O)c1ccccc1)c1ccccc1C(F)(F)F	1.06
CO[C@@H]1COC(=O)[C@H](C)NC(=O)CC=C[C@@H](C)[C@H](NS(=O)(=O)c2ccc(C)cc2)COC(=O)CC=C[C@@H]1C	0.117
CC(=O)NCCCC[C@@H]1NC(=O)[C@H]2C[C@@H](C(=O)NCCCCCCN(C)C)[C@@H](c3cccc(OCCO)c3)N2C1=O	2.25
NC(=O)NCC#Cc1ccc2c(c1)[C@]1(C(=O)N2)[C@H](c2ccccc2OCCO)N2[C@H](c3ccccc3)[C@H](c3ccccc3)OC(=O)[C@H]2[C@@H]1C(=O)N1CCN(c2ncccn2)CC1	1.04
C[C@]1(C(=O)NCc2ccccc2)c2ccccc2C(=O)N(Cc2cc(C(F)(F)F)cc(C(F)(F)F)c2)[C@H]1c1ccc(CO)cc1	0.541
C=C(COC)/C(=C/C[C@@H](OC(C)=O)c1cccc(OCCO)c1)c1cc(C(=O)OC)ccc1OC	0.505
COC(=O)[C@H]1[C@@H]2COc3ccccc3[C@H]2N[C@H]1C(=O)OC	0.0767
CCc1cccc(NC(=O)O[C@H]2[C@H](OC(=O)Nc3ccccc3)[C@@H](OC(=O)Nc3ccccc3)[C@@H](OC)O[C@@H]2CO)c1	2.41
C=CCN1C(=O)[C@]2(O[C@H](CCn3cc(CCO)nn3)[C@@H]([Si](C)(C)c3ccc(OC)cc3)[C@@H]2C)c2cc(NC(=O)c3ccc(OC)cc3)ccc21	0.573
C=C(COC)/C(=C/C[C@H](OC(C)=O)c1ccc(OCCO)cc1)c1cnc2ccccc2c1	0.458
[N-]=[N+]=NCc1ccccc1C[C@]1(C(=O)N2CCCCC2)N=C(c2ccc(OCCCO)cc2)O[C@H]1c1ccccc1CN=[N+]=[N-]	1.95
CO[C@H]1O[C@H](CO)[C@@H](OC(=O)Nc2ccccc2)[C@H](OC(=O)Nc2ccc3c(c2)OCO3)[C@@H]1OC(=O)Nc1ccc2c(c1)OCO2	1.99
CCOC(=O)C1=C[C@@H](c2ccccc2)N(S(=O)(=O)c2ccc(C)cc2)[C@H]1c1ccc(F)cc1	0.904
CCCC=C(CCC)[C@@H](NC(=O)c1ccc(C(F)(F)F)cc1)c1ccccc1	0.432
COC(=O)C[C@H]1O[C@]2(C(=O)N(Cc3ccccc3)c3ccc(I)cc32)[C@@H](C)[C@@H]1[Si](C)(C)c1ccc(OC)cc1	-0.267
CCC(=O)[C@]12O[C@@]3([C@@H]4C(=O)OCC[C@@H]41)N(CC)C(C)=C(C(=O)OC)[C@@H](c1ccccc1)N3C2=O	-0.303
COCCOC(=O)N1C(=O)[C@@]2(c3cc(C#CC4=CCCCC4)ccc31)[C@H](c1ccc(O)cc1)N1[C@H](c3ccccc3)[C@H](c3ccccc3)OC(=O)[C@H]1[C@@H]2C(=O)N1CCCCCCC1	0.691
O=C(CS)NCCCCCNC(=O)[C@H]1C[C@H]2C(=O)N3CCC[C@H]3C(=O)N2[C@H]1c1ccc(O)cc1	2.97
CSCC[C@@H]1NC(=O)CC=C[C@@H](C)COC(=O)[C@H](CCSC)NC(=O)CC=C[C@@H](C)COC1=O	-0.242
COCCOC(=O)N1C(=O)[C@@]2(c3cc(C#CCNC(N)=O)ccc31)[C@H](C(=O)N1CCCCCCC1)[C@H]1C(=O)O[C@H](c3ccccc3)[C@H](c3ccccc3)N1[C@@H]2c1ccccc1OCCO	0.845
O=C1O[C@H](c2ccccc2)[C@H](c2ccccc2)N2[C@H]1[C@@H](C(=O)Nc1nc3ccccc3s1)[C@]1(C(=O)Nc3ccc(C#CC4(O)CCCCCC4)cc31)[C@H]2c1ccc(O)cc1	1.58
